Measured values: PubChem BioAssay AID1159580 (chemical genetic matrix, 2015)
Hit rate of the full screen: of about 5,500 compounds, about 2,000 (36%) were called active. Inconclusive results (about 18%) are left out. Rule as the data show it: active = normalized growth mostly below about 0.91 (no sharp cut-off); inconclusive = no clear call, values can overlap the other calls; inactive = mostly above about 0.92. The list shows a part of the results.

Experiment: chemical genetic growth profiling, strain panel (AID 1159580);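 also: tested at 20 µM; growth read once vehicle control cultures reached saturation at 30 °C; 1 = growth at the plate median or of vehicle wells; lower values mean less growth of the strain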
Conditions: S. cerevisiae deletion strains, growth OD
[1] = locus YDL101C, strain DUN1, stronger effect = lower value
[2] = locus YHR030C, strain SLT2, stronger effect = lower value

Measured: normalized growth

COC(=O)c1ccc([N+](=O)[O-])cc1Cl
inactive: locus YAL013W, strain DEP1, stronger effect = lower value 0.991 | locus YBR229C, strain ROT2, stronger effect = lower value 0.998 | locus YCL061C, strain MRC1, stronger effect = lower value 1 | [1] 0.989 | locus YDL134C, strain PPH21, stronger effect = lower value 0.983 | locus YDR150W, strain NUM1, stronger effect = lower value 0.923 | locus YEL061C, strain CIN8, stronger effect = lower value 0.988 | locus YGR078C, strain PAC10, stronger effect = lower value 0.993 | [2] 0.989 | locus YHR087W, strain rtc3, stronger effect = lower value 1.01 | locus YJL187C, strain SWE1, stronger effect = lower value 0.991 | locus YJR043C, strain POL32, stronger effect = lower value 1.02 | locus YJR075W, strain HOC1, stronger effect = lower value 0.996 | locus YLR039C, strain RIC1, stronger effect = lower value 0.983 | locus YLR058C, strain SHM2 (second series), stronger effect = lower value 0.983 | locus YLR085C, strain ARP6, stronger effect = lower value 0.881 | locus YLR262C, strain YPT6, stronger effect = lower value 1 | locus YML094W, strain GIM5, stronger effect = lower value 0.964 | locus YMR219W, strain ESC1, stronger effect = lower value 0.992 | locus YMR263W, strain SAP30, stronger effect = lower value 0.992 | locus YMR307W, strain GAS1, stronger effect = lower value 1.05 | locus YNL128W, strain TEP1, stronger effect = lower value 0.985 | locus YNL153C, strain GIM3, stronger effect = lower value 1.01 | locus YNL298W, strain CLA4 (second series), stronger effect = lower value 0.97 | locus YNL322C, strain KRE1, stronger effect = lower value 1 | locus YNR030W, strain Alg12, stronger effect = lower value 1.01 | locus YOL006C, strain TOP1, stronger effect = lower value 0.756 | locus YPL055C, strain LGE1, stronger effect = lower value 0.95 | locus YPL241C, strain CIN2, stronger effect = lower value 0.992 | locus YPR135W, strain CTF4, stronger effect = lower value 1.03

COc1cc(C(=O)Oc2c(Cl)cc(Cl)cc2C=Nc2cccc(C(F)(F)F)c2)cc(OC)c1OC
active: locus YDL214C, strain PRR2, stronger effect = lower value 0.627 | locus YDR477W, strain SNF1, stronger effect = lower value 0.589 | locus YER123W, strain YCK3, stronger effect = lower value 0.422 | locus YER133W, strain GLC7, stronger effect = lower value 0.585 | locus YFR019W, strain FAB1, stronger effect = lower value 0.702 | locus YGR040W, strain KSS1, stronger effect = lower value 0.636 | locus YGR052W, strain FMP48, stronger effect = lower value 0.556 | locus YGR092W, strain DBF2, stronger effect = lower value 0.308 | [2] 0.363 | locus YHR079C, strain IRE1, stronger effect = lower value 0.388 | locus YHR082C, strain KSP1, stronger effect = lower value 0.484 | locus YHR205W, strain SCH9, stronger effect = lower value 0.465 | locus YJL095W, strain BCK1, stronger effect = lower value 0.421 | locus YJL157C, strain FAR1, stronger effect = lower value 0.617 | locus YJR066W, strain TOR1, stronger effect = lower value 0.368 | locus YKL048C, strain ELM1, stronger effect = lower value 0.78 | locus YKL067W, strain YNK1, stronger effect = lower value 0.605 | locus YKL101W, strain HSL1, stronger effect = lower value 0.648 | locus YKL203C, strain TOR2, stronger effect = lower value 0.693 | locus YLR113W, strain HOG1, stronger effect = lower value 0.488 | locus YLR133W, strain CKI1, stronger effect = lower value 0.626 | locus YLR403W, strain SFP1, stronger effect = lower value 0.473 | locus YML070W, strain DAK1, stronger effect = lower value 0.583 | locus YMR205C, strain PFK2 (second series), stronger effect = lower value 0.656 | locus YNL020C, strain ARK1, stronger effect = lower value 0.594 | locus YNL183C, strain NPR1, stronger effect = lower value 0.497 | locus YNL307C, strain MCK1 (second series), stronger effect = lower value 0.555 | locus YOL136C, strain PFK27, stronger effect = lower value 0.548 | locus YOR061W, strain CKA2, stronger effect = lower value 0.576 | locus YOR119C, strain RIO1, stronger effect = lower value 0.597 | locus YOR231W, strain MKK1, stronger effect = lower value 0.465 | locus YPL031C, strain PHO85, stronger effect = lower value 0.574 | locus YPL153C, strain RAD53, stronger effect = lower value 0.578 | locus YPL204W, strain HRR25, stronger effect = lower value 0.562 | locus YPL256C, strain CLN2, stronger effect = lower value 0.443
inactive: locus YAR019C, strain CDC15, stronger effect = lower value 0.977 | locus YBL105C, strain PKC1, stronger effect = lower value 0.976 | locus YBR135W, strain CKS1, stronger effect = lower value 0.971 | locus YBR136W, strain MEC1, stronger effect = lower value 0.973 | locus YBR160W, strain CDC28, stronger effect = lower value 0.968 | locus YDL017W, strain CDC7, stronger effect = lower value 0.974 | locus YDL028C, strain MPS1, stronger effect = lower value 0.962 | [1] 0.986 | locus YDL108W, strain KIN28, stronger effect = lower value 0.966 | locus YDL132W, strain cdc53, stronger effect = lower value 0.963 | locus YDR052C, strain DBF4, stronger effect = lower value 0.983 | locus YDR054C, strain cdc34, stronger effect = lower value 0.959 | locus YDR226W, strain ADK1, stronger effect = lower value 0.965 | locus YFL009W, strain cdc4, stronger effect = lower value 0.957 | locus YFL029C, strain CAK1, stronger effect = lower value 0.978 | locus YFR003C, strain YPI1, stronger effect = lower value 0.972 | locus YFR028C, strain CDC14, stronger effect = lower value 0.951 | locus YIL147C, strain SLN1, stronger effect = lower value 0.972 | locus YJL128C, strain PBS2, stronger effect = lower value 0.917 | locus YJR016C, strain ILV3, stronger effect = lower value 0.986 | locus YJR066W, strain TOR1 (second series), stronger effect = lower value 0.775 | locus YKL193C, strain SDS22, stronger effect = lower value 0.971 | locus YMR001C, strain CDC5, stronger effect = lower value 0.975 | locus YMR277W, strain FCP1, stronger effect = lower value 0.97 | locus YNL006W, strain LST8, stronger effect = lower value 0.981 | locus YNL161W, strain CBK1, stronger effect = lower value 0.977 | locus YNL207W, strain RIO2, stronger effect = lower value 0.982 | locus YNL222W, strain SSU72, stronger effect = lower value 0.969 | locus YOL078W, strain AVO1, stronger effect = lower value 0.969 | locus YOR329C, strain SCD5, stronger effect = lower value 0.978 | locus YPL209C, strain IPL1, stronger effect = lower value 0.976 | locus YPR025C, strain CCL1, stronger effect = lower value 0.966 | locus YPR106W, strain ISR1, stronger effect = lower value 0.965 | locus YPR111W, strain DBF20, stronger effect = lower value 0.931 | strain NNK1, stronger effect = lower value 0.98 | strain TSCII, stronger effect = lower value 0.967
